In the library only some 19% were active in any assay of this set; here they are far more common.
IL1B secr inh: blocks inflammasome-driven IL-1 beta release; activity change, % at 57.5 µM; AID 743279; THP-1 LPS/ATP IL-1B secretion, AlphaLISA, 16 h; stronger effect = lower value; 4.7% of 360,000 active; in the data active = activity change below about -50%; inconclusive = mostly about -30% to -49%
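Secreted IL-1B measured by AlphaLISA bead assay after 16 h compound exposure of THP-1 cells; compounds (final up to 57.5 uM) added 1 h before LPS (250 ng/mL) and ATP (1.25 mM) stimulation; lower signal means less secretion.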
TDP1 cell noCPT: qHTS for Inhibitors of human tyrosyl-DNA phosphodiesterase 1 (TDP1): qHTS in cells in absence of CPT. DT40 Tdp1-/- hTDP1 cells, no CPT, ATP luminescence, 48 h. Potency, µM (highest dose often 46.2 µM), actives largely listed as inhibitors. 15% of 420,000 active; note: nearly all actives have a fitted effect of over 55% in size
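Camptothecin absent (DMSO only). Human TDP1-complemented DT40 knockout cells, 400 cells/well, 37 °C for minimum 48 hr; ATP measured via CellTiter-Glo, 30 min dark incubation, luminescence.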
HT1080NT lethal: kills 2HG-producing HT-1080-NT fibrosarcoma cells; HT-1080-NT fibrosarcoma viability, CellTiter-Glo ATP luminescence, 48 h; Potency, µM (series often up to 46.1 µM), hits mostly cytotoxic; 1.6% of 360,000 active; AID 686970;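 note: NT is the 2HG producing partner of a matched IDH1 knockdown line; nearly all actives have a fitted effect of over 55% in size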
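HT-1080-NT; 750 cells/well; 5% FBS RPMI; 48 h compound, 37 degrees C; CellTiter-Glo luminescence; curve fitting and curve-class assignment.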
HT1080 IDH1KD tx: HT-1080 IDH1 knockdown cell toxicity (counter line); HT-1080 IDH1 knockdown viability, ATP luminescence, 48 h; AID 686971; Potency, µM (doses to about 46.1 µM), usual class: cytotoxic; 2% of 360,000 active
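Viability of IDH1-knockdown HT-1080 fibrosarcoma cells was assessed by CellTiter-Glo after 48 h at 37 °C with titrated compound; concentration-effect curves were classified by fit quality and response size.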
DT40 TDP1 CPT: growth inhibition of DT40 Tdp1-/-;hTDP1 cells with camptothecin (screen for TDP1 inhibitors) | chicken DT40 Tdp1-/-;hTDP1 cells + 20 nM CPT, ATP luminescence, 48 h | Potency, µM (titrated, usually from 46.2 µM), actives largely listed as inhibitors | 12% of 420,000 active; note: nearly all actives have a fitted effect of over 55% in size
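Chicken DT40 Tdp1-/- cells stably complemented with human TDP1 were seeded at 400 cells/well in medium containing 20 nM camptothecin, exposed to pin-transferred compounds, and grown at 37 °C for at least 48 hr. Viability was read as ATP luminescence.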
Large screens that a line does not name were inactive. Unless noted, calls come from the whole dose curve; as a rule, active = well fitted curve in the direction sought with a large enough effect; inconclusive = small, poorly fitted or top-dose-only effect, or another doubt; inactive = no such curve, though single readings can be large; an effect the other way counts as inactive or inconclusive.

Oc1ccccc1N1CCN(CC(O)COCc2ccccc2Cl)CC1 (stereo not given)	TDP1 cell noCPT inconclusive
CC1(C(=O)Nc2ccc3c(c2)OCO3)CCN1Cc1ccccc1OC(F)F (stereo not given)	IL1B secr inh -67, TDP1 cell noCPT inconclusive, DT40 TDP1 CPT inconclusive
O=C(COc1ccc(Cl)cc1)NNC(=O)c1ccccn1	TDP1 cell noCPT inconclusive, HT1080 IDH1KD tx inconclusive, DT40 TDP1 CPT inconclusive
CN(C)CCCNC(=O)c1cc(C(=O)c2cccc(Cl)c2Cl)c[nH]1	IL1B secr inh -58.1, TDP1 cell noCPT inconclusive
O=C(Nc1ccc2c(c1)CCC2)Nc1ccccc1Cl	IL1B secr inh -69, DT40 TDP1 CPT inconclusive
CC(=O)Nc1c(Cl)c2c(c(Cl)c1Br)-c1ccc(Cl)cc1C2	TDP1 cell noCPT inconclusive, DT40 TDP1 CPT inconclusive
O=C(O)/C=C/C(=O)Nc1cccnc1	HT1080NT lethal inconclusive
O=C1CCCC2=C1C(c1ccc(Cl)cc1)n1c(s/c(=C\c3ccc4ccncc4c3)c1=O)=N2 (stereo not given)	TDP1 cell noCPT 21µM, DT40 TDP1 CPT inconclusive
COc1cc(/C=C/C(=O)OC2CC3CCC2(C)C3(C)C)ccc1O (stereo not given)	TDP1 cell noCPT 16µM, HT1080 IDH1KD tx inconclusive, DT40 TDP1 CPT 18µM
Cc1ccc(S(=O)(=O)N2CCN(c3nc(-c4cscn4)nc4ccccc34)CC2)cc1	TDP1 cell noCPT inconclusive, DT40 TDP1 CPT inconclusive (no result: IL1B secr inh)
COc1ccc(-c2cn[nH]c2-c2ccc(OCC(=O)NN)cc2O)cc1OC	TDP1 cell noCPT inconclusive, HT1080NT lethal inconclusive
CCn1c(N2CCN(C(=O)c3ccco3)CC2)nc2ccccc21	none
O=S(=O)(Nc1nc(SCc2ccc(Cl)cc2)n[nH]1)c1ccc(F)cc1	IL1B secr inh -59, TDP1 cell noCPT inconclusive, HT1080NT lethal inconclusive, HT1080 IDH1KD tx inconclusive, DT40 TDP1 CPT inconclusive
COC(=O)c1ccccc1NC(=O)CCC(=O)N1CC(C)Sc2ccccc21 (stereo not given)	TDP1 cell noCPT 15µM, DT40 TDP1 CPT 16µM (no result: IL1B secr inh, HT1080NT lethal, HT1080 IDH1KD tx)
COc1ccc(C(=O)Nc2ccc3oc(-c4cc(Cl)ccc4Cl)nc3c2)cc1Br	none (no result: IL1B secr inh, HT1080NT lethal, HT1080 IDH1KD tx)
Cc1ccc(Nc2c(-c3ccco3)nc3ccccn23)cc1	TDP1 cell noCPT inconclusive
COc1ccc2nc3ccccc3nc2c1N	IL1B secr inh -63, TDP1 cell noCPT 8.2µM, HT1080 IDH1KD tx inconclusive, DT40 TDP1 CPT inconclusive
O=CNc1cc(-c2ccccc2)cn2c(-c3ccc(F)c(Cl)c3)cnc12	TDP1 cell noCPT 23µM, HT1080 IDH1KD tx inconclusive, DT40 TDP1 CPT 23µM
COC(=O)c1c(C)[nH]c(C(=O)CSc2ncnc3sc(-c4ccccc4)cc23)c1C	TDP1 cell noCPT 16µM, DT40 TDP1 CPT 18µM
COc1ccc2nc(NC(=O)C3CCCN(S(=O)(=O)c4cccs4)C3)sc2c1 (stereo not given)	IL1B secr inh -58.7, TDP1 cell noCPT 18.4µM, DT40 TDP1 CPT inconclusive
COc1ccc(OC)c(NC(=O)CCN2CCN(c3ccccc3OC)CC2)c1	TDP1 cell noCPT inconclusive
O=C(N/N=C/c1sc(N2CCOCC2)nc1-c1ccccc1)c1ccccc1O	TDP1 cell noCPT inconclusive, HT1080NT lethal inconclusive, HT1080 IDH1KD tx inconclusive
COc1ccc(CCNC(=O)CCn2c(=O)c3cccn3c3ccc(F)cc32)cc1OC	TDP1 cell noCPT 16µM, DT40 TDP1 CPT inconclusive (no result: IL1B secr inh, HT1080NT lethal, HT1080 IDH1KD tx)
COc1cc(CNCCc2ccccc2)cc(Cl)c1OCc1ccccc1	IL1B secr inh -103.9, TDP1 cell noCPT inconclusive, HT1080NT lethal 13µM, HT1080 IDH1KD tx inconclusive, DT40 TDP1 CPT inconclusive
CN1CCN(c2ccc(Cl)cc2NS(=O)(=O)c2ccccc2Cl)CC1	TDP1 cell noCPT inconclusive, HT1080NT lethal inconclusive, HT1080 IDH1KD tx inconclusive
CC(=O)Nc1cccc(/C(C)=N/Nc2ccc(S(=O)(=O)Nc3ccccc3C(=O)O)cc2[N+](=O)[O-])c1	none
CN(Cc1ccccc1)c1ccc(C(CC(N)=O)NC(=O)c2ccccc2)cc1[N+](=O)[O-] (stereo not given)	TDP1 cell noCPT 16µM, DT40 TDP1 CPT 23µM
NC(Cc1ccc(O)c([N+](=O)[O-])c1)C(=O)O (stereo not given)	none
CC(=O)c1c(C)[nH]c(C(=O)CSc2nc3ccc(C)cc3[nH]2)c1C	TDP1 cell noCPT 15µM, DT40 TDP1 CPT inconclusive
Cc1ccc([C@@H]2CC(=O)[C@@H]3CN(S(=O)(=O)c4ccc(C)cc4)[C@H](c4ccccc4F)C[C@@H]3N2S(=O)(=O)c2ccc(C)cc2)cc1	none
COC(=O)N1C(=O)[C@@](c2ccccc2)(C2CCCCC2)N1C(=O)OC	IL1B secr inh -103, TDP1 cell noCPT 18µM, HT1080NT lethal inconclusive, DT40 TDP1 CPT inconclusive
O=C(NC1CCCCC1)C(c1cccnc1)N(CCc1ccccc1)C(=O)Cc1cccs1 (stereo not given)	TDP1 cell noCPT 10.3µM, DT40 TDP1 CPT inconclusive
Cc1cc(C)cc(OCC(=O)NCC2(N(C)C)CCCCC2)c1	none (no result: IL1B secr inh, HT1080NT lethal, HT1080 IDH1KD tx)
C(=Nc1ccc(/C=C/c2ccnc3ccccc23)cc1)c1ccc2c(c1)OCO2	TDP1 cell noCPT 18µM, DT40 TDP1 CPT inconclusive (no result: IL1B secr inh, HT1080NT lethal, HT1080 IDH1KD tx)
COCCNC(=O)C1(C)CCCN(Cc2ccc(Oc3ccccc3)cc2)C1 (stereo not given)	TDP1 cell noCPT 21µM, DT40 TDP1 CPT inconclusive
CCc1nc2c(OCC(=O)c3ccc(F)cc3)cccn2c1N(C)C(=O)c1cccs1	TDP1 cell noCPT inconclusive, DT40 TDP1 CPT inconclusive
CCOc1cc(N2CCOCC2)c(OCC)cc1NC(=O)COC(=O)CCOc1cc(C)ccc1C	IL1B secr inh -86, TDP1 cell noCPT 23µM, DT40 TDP1 CPT inconclusive
Cc1cc(C)c(OCCn2ccnc2)c(C)c1	TDP1 cell noCPT 5.17µM, DT40 TDP1 CPT 6.51µM
CSc1ccc(/C=C/C(=O)OCC(=O)c2ccc[nH]2)cc1	none
CN1CCN(c2nnc(-c3ccc(F)cc3)c3ccccc23)CC1	none
O=C(Nc1ccc2oc(-c3ccccc3F)nc2c1)c1ccccc1Cl	TDP1 cell noCPT 13µM, DT40 TDP1 CPT inconclusive (no result: IL1B secr inh, HT1080NT lethal, HT1080 IDH1KD tx)
Cc1cc(Cl)c(OCCCn2ccnc2)c(Br)c1	IL1B secr inh -72.2, TDP1 cell noCPT inconclusive, DT40 TDP1 CPT inconclusive
Cc1ccc(NC(=O)CCS(=O)(=O)c2cc(Br)cc3c2N(C(=O)C2CC2)CC3)cc1	none (no result: IL1B secr inh, HT1080NT lethal, HT1080 IDH1KD tx)

Screening data (PubChem BioAssay)
